# Assay results reported in PubChem BioAssay (NCATS).
# Values joined by “and” are separate entries in the source; they are usually repeats but may differ in a detail not shown here. Equal entries are not always repeated. A number with no mark means an inactive call. Results filed as inconclusive are left out. Active and inactive are the calls of the source. Calls follow the shape of the dose curve; as a rule, active = well fitted curve in the direction sought with a large enough effect; inconclusive = small, poorly fitted or top-dose-only effect, or another doubt; inactive = no such curve, though single readings can be large; an effect the other way counts as inactive or inconclusive.
# How the values were obtained:
# [1] = biological target: Cytochrome P450 2C9 (Homo sapiens) (UniProt P11712); assay: qHTS Assay for Inhibitors and Substrates of Cytochrome P450 2C9 (AID 883); conditions: recombinant CYP2C9, luciferin-H luminescence, 60 min; series mostly up to 11.4 µM; also: nearly all actives have a fitted effect of over 60% in size; also: potency is read from the fitted curve at half-maximal effect; as to activity change, negative = inhibition: % is scaled to controls: 0 for no effect and ±100 for the full control effect
# Summary of the method: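 Human CYP2C9 (10nM) hydroxylated Luciferin-H (100uM, at its KM) to luciferin in 25mM KPO4. Compound was preincubated 10 min at 37C, then NADPH regeneration started a 60 min reaction at 37C. Luminescence was read after detection reagent, normalized to 57uM sulphaphenazole.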
# [2] = biological target: Cytochrome P450 3A4 (Homo sapiens) (UniProt P08684); assay: qHTS Assay for Inhibitors and Substrates of Cytochrome P450 3A4 (AID 884); conditions: recombinant CYP3A4, Luciferin-PPXE luminescence; series mostly up to 57.1 µM; also: nearly all actives have a fitted effect of over 50% in size; also: potency is read from the fitted curve at half-maximal effect; as to activity change, negative = inhibition: % is scaled to controls: 0 for no effect and ±100 for the full control effect
# Summary of the method: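 Luminescent readout of luciferin produced by CYP3A4 (20 nM) dealkylation of Luciferin-PPXE, 25 uM (its KM). NADPH-driven reaction ran 60 min at RT after 10 min compound preincubation; data scaled to 57 uM ketoconazole as 100% inhibition.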
# [3] = biological target: Cytochrome P450 3A4 (Homo sapiens) (UniProt P08684); assay: qHTS Assay for Activators of Cytochrome P450 3A4 (AID 885); conditions: recombinant CYP3A4, Luciferin-PPXE luminescence, 60 min; series mostly up to 57.1 µM; also: nearly all actives have a fitted effect of over 65% in size
# Summary of the method: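 Activators are scored by enhanced luminescence from CYP3A4 conversion of luciferin-PPXE (25uM, equal to KM) to luciferin, after 60 min at RT with an NADPH-regenerating system.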
# [4] = biological target: Cytochrome P450 2D6 (Homo sapiens) (UniProt P10635); assay: qHTS Assay for Inhibitors and Substrates of Cytochrome P450 2D6 (AID 891); conditions: recombinant CYP2D6, luciferin-ME EGE luminescence; series mostly up to 11.4 µM; also: nearly all actives have a fitted effect of over 60% in size; also: potency is read from the fitted curve at half-maximal effect;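 as to activity change, negative = inhibition: luciferin methyl ether substrate demethylated by CYP2D6 with NADPH regeneration; % is scaled to controls: 0 for no effect and ±100 for the full control effect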
# Summary of the method: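 Luminescent read-out of luciferin formed by 5 nM human CYP2D6 demethylating 30 uM Luciferin-ME EGE (Km level) over 60 min at room temperature after NADPH regeneration addition. Data normalized to full inhibition by 1.43 uM quinidine.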
# [5] = biological target: Cytochrome P450 2C19 (Homo sapiens) (UniProt P33261); assay: qHTS Assay for Inhibitors and Substrates of Cytochrome P450 2C19 (AID 899); conditions: recombinant CYP2C19, luciferin-H EGE luminescence; series mostly up to 11.4 µM; also: nearly all actives have a fitted effect of over 60% in size; also: potency is read from the fitted curve at half-maximal effect
# Summary of the method: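 Human CYP2C19 (5nM) with Luciferin-H EGE at 10uM (its KM) in 50mM KPO4 was preincubated with compound for 10 min at 37C. NADPH regeneration started a 60 min 37C reaction. Luciferin was read by luminescence, normalized to 57uM ketoconazole.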
# Sequence of Cytochrome P450 3A4 (Homo sapiens) (P08684 whole entry, looked up): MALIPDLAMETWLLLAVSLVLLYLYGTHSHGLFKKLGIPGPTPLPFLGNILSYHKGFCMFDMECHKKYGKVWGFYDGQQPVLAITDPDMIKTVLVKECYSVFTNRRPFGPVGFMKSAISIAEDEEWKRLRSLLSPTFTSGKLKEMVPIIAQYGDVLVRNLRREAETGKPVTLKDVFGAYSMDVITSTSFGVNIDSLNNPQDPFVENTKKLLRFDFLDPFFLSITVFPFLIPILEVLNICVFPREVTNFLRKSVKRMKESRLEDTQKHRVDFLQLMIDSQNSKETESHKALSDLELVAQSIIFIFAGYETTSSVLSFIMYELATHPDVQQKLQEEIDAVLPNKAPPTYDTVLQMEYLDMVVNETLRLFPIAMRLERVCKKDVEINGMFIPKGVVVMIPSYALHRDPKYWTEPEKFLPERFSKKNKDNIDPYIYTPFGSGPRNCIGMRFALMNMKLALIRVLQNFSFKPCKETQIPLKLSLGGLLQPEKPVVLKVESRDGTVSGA
# Sequence of Cytochrome P450 2C19 (Homo sapiens) (P33261 whole entry, looked up): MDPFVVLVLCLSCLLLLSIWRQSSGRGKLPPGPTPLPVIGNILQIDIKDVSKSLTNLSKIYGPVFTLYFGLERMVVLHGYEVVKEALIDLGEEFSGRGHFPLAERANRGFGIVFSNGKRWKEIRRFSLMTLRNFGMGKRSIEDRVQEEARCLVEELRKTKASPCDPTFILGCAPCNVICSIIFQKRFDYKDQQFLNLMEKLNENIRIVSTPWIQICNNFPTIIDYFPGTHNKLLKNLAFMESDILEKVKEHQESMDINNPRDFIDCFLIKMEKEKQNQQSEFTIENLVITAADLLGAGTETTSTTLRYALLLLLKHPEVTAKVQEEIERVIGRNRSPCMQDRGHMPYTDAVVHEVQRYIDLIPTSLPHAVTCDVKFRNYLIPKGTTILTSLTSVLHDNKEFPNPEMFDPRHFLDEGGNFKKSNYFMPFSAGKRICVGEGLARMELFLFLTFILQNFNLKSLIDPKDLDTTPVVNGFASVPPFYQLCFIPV
# Sequence of Cytochrome P450 2D6 (Homo sapiens) (P10635 whole entry, looked up): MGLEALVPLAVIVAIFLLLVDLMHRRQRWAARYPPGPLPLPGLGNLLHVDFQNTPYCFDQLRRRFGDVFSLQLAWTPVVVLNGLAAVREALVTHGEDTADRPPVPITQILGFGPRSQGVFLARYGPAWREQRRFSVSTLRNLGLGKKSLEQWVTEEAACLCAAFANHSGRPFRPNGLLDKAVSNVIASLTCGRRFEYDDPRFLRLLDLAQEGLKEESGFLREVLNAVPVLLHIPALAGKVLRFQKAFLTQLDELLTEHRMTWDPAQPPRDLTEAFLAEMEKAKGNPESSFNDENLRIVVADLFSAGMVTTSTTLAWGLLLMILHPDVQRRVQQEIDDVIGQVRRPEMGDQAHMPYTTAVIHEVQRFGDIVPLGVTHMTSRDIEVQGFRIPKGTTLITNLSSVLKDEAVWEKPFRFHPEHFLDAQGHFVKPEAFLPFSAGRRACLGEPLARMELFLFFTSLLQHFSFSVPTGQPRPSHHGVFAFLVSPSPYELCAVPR
# Sequence of Cytochrome P450 2C9 (Homo sapiens) (P11712 whole entry, looked up): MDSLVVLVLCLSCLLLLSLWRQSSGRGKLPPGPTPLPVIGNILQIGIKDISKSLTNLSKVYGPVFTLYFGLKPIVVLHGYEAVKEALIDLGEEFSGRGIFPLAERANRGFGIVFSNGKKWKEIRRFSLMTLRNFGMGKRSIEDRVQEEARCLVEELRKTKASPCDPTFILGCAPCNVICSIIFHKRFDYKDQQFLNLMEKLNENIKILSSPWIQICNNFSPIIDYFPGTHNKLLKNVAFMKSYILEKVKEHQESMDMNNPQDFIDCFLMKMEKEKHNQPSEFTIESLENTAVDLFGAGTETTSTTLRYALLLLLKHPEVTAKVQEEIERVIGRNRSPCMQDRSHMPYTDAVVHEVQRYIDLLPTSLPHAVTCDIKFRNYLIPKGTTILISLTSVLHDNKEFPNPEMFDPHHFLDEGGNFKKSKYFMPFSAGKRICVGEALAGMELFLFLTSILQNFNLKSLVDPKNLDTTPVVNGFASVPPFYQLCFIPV
SMILES,Potency [1],Potency [2],"activity change, positive = activation [3]",Potency [4],Potency [5],"activity change, negative = inhibition [2]"
COC(=O)NC(/C(C(=O)OC)=C(\C)NCc1ccccc1)c1ccc(F)cc1 (stereo not given),2.51 µM (active),3.16 µM (active),-71.8% [at 11.4 µM],1 µM (active),0.251 µM (active),
CCCCCCC#CC1C=CC(OC(=O)OCC)C(COC(=O)OCC)O1 (stereo not given),inactive,3.98 µM (active),-78% [at 11.4 µM],inactive,2 µM (active),
C=CCC1C=CC(Oc2ccc(OC)cc2)C(CO)O1 (stereo not given),inactive,3.98 µM (active),-64.8% [at 11.4 µM],inactive,inactive,
Cc1cc2c(nc1C)CCCN2C[C@H](O)CN1CCCc2nc(-c3ccc(Br)cc3)ccc21,2.51 µM (active),3.98 µM (active),-65% [at 11.4 µM] and -47.8% [at 11.4 µM],3.16 µM (active),,
CCOC(=O)OCC1OC(CCc2ccccc2)CCC1Oc1ccc(OC)cc1 (stereo not given),inactive,3.98 µM (active),-68.7% [at 11.4 µM],inactive,,
CCCCCCCC#Cc1ccccc1/C=N/S(=O)c1ccc(C)cc1 (stereo not given),inactive,3.98 µM (active),-65.3% [at 11.4 µM],inactive,inactive,
COc1cccc([C@H]2Oc3ccc(OC)cc3/C(=N\O[C@@H](C)c3cn([C@H](CO)Cc4ccccc4)nn3)[C@@H]2O)c1,1.58 µM (active),3.16 µM (active) and 3.98 µM (active),-102% [at 11.4 µM] and -98.9% [at 11.4 µM],,,
CC1CCC2C(=O)N3C(CCC(C)[C@@H]3c3cccc(N4CCOCC4)c3)C(=O)N2C1c1cccc(Br)c1 (stereo not given in full),2.51 µM (active),0.0251 µM (active),-62% [at 11.4 µM],inactive,,
COc1ccc(/C=C/N(CCc2ccc(OC)c(OC)c2)C(=O)c2ccccn2)cc1,inactive,3.98 µM (active),-97.7% [at 11.4 µM],inactive,inactive,
COc1ccc(/C=C/NC(=O)c2ccc(OC)cc2)cc1,inactive,3.16 µM (active),-68.6% [at 11.4 µM],inactive,inactive,
CCOC(=O)OCC1OC(c2cc(C)cc(C)c2)C=CC1OC(=O)OCC (stereo not given),inactive,3.98 µM (active),-69.3% [at 11.4 µM],inactive,,
CC(=O)c1ccc(OC2C=CC(C#Cc3ccc(Br)cc3)OC2CO)cc1 (stereo not given),inactive,3.16 µM (active),-77.6% [at 11.4 µM],inactive,,
C=CCOC(=O)C(C(C)=O)C(NC(=O)OC)c1cccc(C(F)(F)F)c1 (stereo not given),inactive,1.58 µM (active),-104% [at 11.4 µM],inactive,0.1 µM (active),
C=COCC1CN2C(CCC(C)C2c2ccc(Br)cc2)C(=O)O1 (stereo not given),inactive,3.16 µM (active) and 794 nM (active),-65.3% [at 11.4 µM] and -87.4% [at 11.4 µM],inactive,,
COc1ccc(OC2C=CC(C#Cc3ccc(Br)cc3)OC2CO)c(C(C)(C)C)c1 (stereo not given),3.16 µM (active),3.98 µM (active),-84.8% [at 11.4 µM],inactive,,
COC(=O)C(C(C)=O)C(NC(=O)NCc1ccccc1)c1ccccc1 (stereo not given),inactive,3.98 µM (active),-69.4% [at 11.4 µM],inactive,,
C=CCOC(=O)/C=C/NC(=O)/C=C/C=C/CCCCCCCC(C)O (stereo not given),3.98 µM (active) and 2.51 µM (active),3.16 µM (active) and 3.98 µM (active),-72.9% [at 11.4 µM] and -68.1% [at 11.4 µM],inactive,,
COc1cccc([C@@H]2Oc3ccc(OC)cc3/C(=N/O[C@@H](C)CN3CCCCc4nc(C)c(C)cc43)[C@@H]2O)c1,1.58 µM (active),3.98 µM (active),-96.4% [at 11.4 µM],,,
CC(=O)OCC1OC(C#Cc2ccccc2)C=CC1OC(C)=O (stereo not given),inactive,3.98 µM (active),-91.5% [at 11.4 µM] and -31.7% [at 11.4 µM],inactive,inactive,
C[C@H]1CC[C@H]2C(=O)N[C@H](Cc3ccccc3)C(=O)N2[C@@H]1c1ccccc1,inactive,2.51 µM (active),-99.1% [at 11.4 µM],,,
COC(=O)C1=C(C)N(Cc2ccccc2)C2=C(C(=O)c3ccccc3)C(c3ccccc3)[C@@](O)(C(=O)OC)C(=O)N2C1c1ccccc1 (stereo not given in full),inactive,,-54.4% [at 11.4 µM],inactive,inactive,-22.8% [at 11.4 µM]
